Only some compounds are listed: those with a hit (about 12% of all), similar ones and a draw of the others.
BAZ2B inh = inhibitors of human BAZ2B bromodomain; AlphaScreen BAZ2B-H3K14Ac peptide displacement; Potency, µM (highest dose often 114 µM), inactives show at the top dose activity change, negative = inhibition, hits mostly inhibitors; Q9UIF8; AID 504333; hit rate 4.4% among 360,000; also: % is scaled to controls: 0 for no effect and ±100 for the full control effect; nearly all actives have a fitted effect of over 60% in size
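AlphaScreen luminescence quantifies BAZ2B engagement of H3K14Ac peptide; the protein and biotinylated peptide are both at 50 nM final, buffer PBS pH 7.4 with 0.01% Tween-20, all steps at room temperature.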
JMJD2A Tudor = inhibitors of human JMJD2A Tudor domain. O75164. AlphaScreen JMJD2A-Tudor / H3K4me3 peptide binding. Potency, µM (highest dose often 114 µM), for the others: at the top dose activity change, negative = inhibition, actives largely listed as inhibitors. hit rate 4.4% among 390,000. AID 504339; also: % is scaled to controls: 0 for no effect and ±100 for the full control effect; nearly all actives have a fitted effect of over 50% in size
Sfp inh = blocks B. subtilis Sfp PPTase activity. Biochemical Sfp PPTase activity, qHTS. Potency, µM, inactives show largest response in the series, negative = inhibition, hits mostly inhibitors. hit rate 3.5% among 310,000. AID 1490;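 also: the enzyme is Sfp with the accession as filed and its product quenches rhodamine fluorescence; 0% = enzyme reaction without inhibitor and -100% = no enzyme wells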
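With Hepes-Na pH 7.6 buffer containing 10 mM MgCl2, Sfp (15 nM) modified BHQ-2-YbbR (12.5 uM) using rhodamine-CoA (5 uM). Two reads 30 minutes apart at 525/598 nm yielded each well's rate.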
HP1b binding inh = HP1-beta chromodomain-methylated histone interaction inhibition; Potency, µM (series often up to 114 µM), for the others: at the top dose activity change, negative = inhibition, hits mostly inhibitors; hit rate 0.56% among 390,000; AlphaScreen HP1-beta / biotin-H3K9me3 peptide binding; also: nearly all actives have a fitted effect of over 70% in size
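Compound inhibition of the preformed complex between 50 nM HP1-beta and 50 nM biotinylated H3K9me3 peptide was read by AlphaScreen. Buffer was PBS pH 7.4 with 0.01% Tween-20. Incubations ran 30 min at room temperature, with 10 ug/mL donor/acceptor beads.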
L3MBTL1 inh = inhibitors of human L3MBTL1; Q9Y468; AlphaScreen L3MBTL1–H3K9me1 peptide binding; Potency, µM (doses to about 57.1 µM), for the others: top-dose activity, negative = inhibition, hits mostly inhibitors; hit rate 0.66% among 230,000; also: % is scaled to controls: 0 for no effect and ±100 for the full control effect; nearly all actives have a fitted effect of over 60% in size
Target sequence (Q9Y468 whole entry, looked up): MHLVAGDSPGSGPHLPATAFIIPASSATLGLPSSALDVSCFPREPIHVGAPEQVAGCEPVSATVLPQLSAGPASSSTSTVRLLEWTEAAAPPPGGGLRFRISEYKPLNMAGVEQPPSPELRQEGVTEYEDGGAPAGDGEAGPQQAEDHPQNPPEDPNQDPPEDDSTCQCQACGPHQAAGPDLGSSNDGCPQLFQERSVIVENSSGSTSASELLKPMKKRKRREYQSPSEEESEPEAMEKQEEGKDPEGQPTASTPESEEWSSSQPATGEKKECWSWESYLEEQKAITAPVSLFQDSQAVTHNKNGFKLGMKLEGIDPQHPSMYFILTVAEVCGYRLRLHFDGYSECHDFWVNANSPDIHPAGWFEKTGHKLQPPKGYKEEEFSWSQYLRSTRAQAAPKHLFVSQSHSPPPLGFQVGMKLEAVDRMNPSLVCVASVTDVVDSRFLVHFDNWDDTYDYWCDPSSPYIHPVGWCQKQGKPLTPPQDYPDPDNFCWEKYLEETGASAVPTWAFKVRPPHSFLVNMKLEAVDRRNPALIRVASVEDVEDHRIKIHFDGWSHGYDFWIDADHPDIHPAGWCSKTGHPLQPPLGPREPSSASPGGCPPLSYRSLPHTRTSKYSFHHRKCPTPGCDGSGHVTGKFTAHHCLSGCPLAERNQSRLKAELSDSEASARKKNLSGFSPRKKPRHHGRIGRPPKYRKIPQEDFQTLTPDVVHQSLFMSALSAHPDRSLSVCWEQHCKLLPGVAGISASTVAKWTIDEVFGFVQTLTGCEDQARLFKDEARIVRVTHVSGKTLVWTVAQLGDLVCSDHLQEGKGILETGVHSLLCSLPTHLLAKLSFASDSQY
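First, the protein-peptide complex forms for 30 min at room temperature (L3MBTL1 50 nM, biotinylated H3K9me1 peptide 75 nM). Next, compounds are pin-transferred and incubated 30 min. Finally, AlphaScreen beads are added and read after 30 min.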
G9a block = inhibitors of human histone lysine methyltransferase G9a; G9a H3K9 monomethylation, AlphaScreen, 2 h; Q96KQ7; Potency, µM (series often up to 102 µM), without a hit: top-dose activity, negative = inhibition, actives largely listed as inhibitors; hit rate 8.8% among 350,000; also: % is scaled to controls: 0 for no effect and ±100 for the full control effect; nearly all actives have a fitted effect of over 75% in size
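Signal arises when biotinylated H3K9 peptide, once monomethylated, bridges streptavidin donor and antibody-captured acceptor beads. Enzyme at 20 nM was preincubated 15 min with test compounds; peptide 500 nM and SAM 20 uM then reacted for 2 h.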
* marks the source's active call; other numbers are inactive results; ? = inconclusive; · = no result shown; [ ] = remark or other dose. Calls follow the shape of the dose curve; as a rule, active = well fitted curve in the direction sought with a large enough effect; inconclusive = small, poorly fitted or top-dose-only effect, or another doubt; inactive = no such curve, though single readings can be large; an effect the other way counts as inactive or inconclusive. Potency is read from the fitted curve at half-maximal effect.

SMILES	BAZ2B inh	JMJD2A Tudor	Sfp inh	HP1b binding inh	L3MBTL1 inh	G9a block
COC(=O)c1ccc(C(=O)OC)c(NC(=O)/C=C/C(=O)O)c1	8%	-11%	40µM*	6%	-5%	?
CC(C)(C)c1ccc(C(=O)NNc2cc(N3CCCCC3)nc(N3CCCCC3)n2)cc1	10µM*	?	2%	7.1µM*	-3%	-33%[59 µM]
CCCN(CC(=O)Nc1ccccc1C)CC(=O)Nc1ccc(Br)cc1F	2%	6%	-4%	53%	·	25%
CCOC(=O)c1ccc(NC(=O)Cn2cc(C(=O)c3ccc(Cl)cc3)c(=O)c3ccc(C)nc32)cc1	11%[57.1 µM]	-18%	·	6%	·	-6%[59 µM]
Cc1ccc(Cl)cc1NC(=O)C1CC(=O)Nc2ncnn21 (stereo unspecified)	-22%	-4%[11.4 µM]	7%	46%	·	50µM*
CN(C)CCCNCCCNC(=O)/C(=N\O)c1ccccn1	50µM*	?	?	32%	-9%	7.9µM*
CN1CC=C2C(C#N)=C(N)C(C#N)(C#N)[C@H](c3cccc(Cl)c3)C2C1 (stereo partly specified)	-35%	-9%	1%	46%	·	25µM*
COc1ccc(C)cc1NC(=O)C1CCN(C(=O)c2ccc(C(C)(C)C)cc2)CC1	-18%	-33%	6%	-8%	·	-3%
CCCOC(=O)CSc1nnc2ccc3ccccc3n12	-17%	?	·	57%	·	-29%[59 µM]
COc1ccc2nc3ccccc3nc2c1N	28µM*	40µM*	4.5µM*	40µM*	?	1µM*
COC(=O)CSc1nc2sc3c(c2c(=O)n1Cc1ccccc1)CCC(C(C)(C)C)C3 (stereo unspecified)	0%	-4%	·	25%	·	9%[59 µM]
Cc1ccc(Nc2nc(-c3c(C)nc4ccccn34)cs2)cc1	-38%	?	45µM*	5%	0%	?
Cc1ccccc1-n1c(=O)cc(N2CCN(Cc3ccccc3)CC2)[nH]c1=O	14%	-13%	?	8%	7%	56µM*
COC(=O)c1cc(OC)c(OC)cc1NC(=O)Cc1cccs1	?	-16%	?	30%	-19%	·
COc1ccccc1N1CCN(C(c2cccs2)C(C)NC(=O)c2ccncc2)CC1 (stereo unspecified)	-22%	-24%	14%	27%	-6%	-2%
Cc1cc(Nc2ccccc2)n(-c2ccc(Br)cc2)n1	8%	6%	2%	17%	·	50µM*
COc1ccc(OC)c(Cc2nnc(CCC(=O)N3CCN(C4CCCC4)CC3)o2)c1	1%	-20%	-1%	17%	·	·
CC(C)CC(=O)N1CCN(Cc2ccc3ccccc3c2)CC1	?	25µM*	-28%	?	3%[2.29 µM]	-3%[0.501 µM]
C=CCOC(=O)C1=C(C)NC(SCC(=O)OCC)=C(C#N)C1c1ccc(O)c(OC)c1 (stereo unspecified)	6%	-15%	-16%	29%	-3%	32µM*
COC(=O)c1cc(NS(=O)(=O)c2ccc(Cl)c(N3C(=O)c4ccc(C(=O)O)cc4C3=O)c2)cc(C(=O)OC)c1	0.79µM*	-18%	4%	-5%	·	-112%[59 µM]
S=c1[nH]nc(-c2ccccc2Cl)n1/N=C/C=C/c1ccco1	?	16µM*	56µM*	-25%	-7%	1.1µM*
Cc1ccc(-c2nn[nH]n2)cc1	-1%	-15%	16%	35%	9%	-17%[59 µM]
O=C(NC(Cc1ccccc1)C(=O)O)/C(=C/c1ccco1)NC(=O)c1cccc([N+](=O)[O-])c1 (stereo unspecified)	8%	-12%	7%	50%	·	45µM*
Cc1ccc(NC(=O)CSc2nc3nc(C)c(Br)cc3[nH]2)cc1F	-21%	-22%	11%	25%	·	19%
C/C(=N/NS(=O)(=O)c1ccc(C)c(C)c1)c1ccncc1	-8%	-11%	11%	56%	·	-11%[0.501 µM]
SMILES	BAZ2B inh	JMJD2A Tudor	Sfp inh	HP1b binding inh	L3MBTL1 inh	G9a block
O=C(CN(C(=O)CNC(=O)c1ccco1)c1ccc(F)cc1)NC1CCCC1	0%	-6%	11%	22%	·	7%
COc1ccc(OC)c(C(=O)NC(CC(N)=O)c2ccc(N3CCN(c4ccccc4)CC3)c([N+](=O)[O-])c2)c1 (stereo unspecified)	-38%	?	11%	21%	-5%	?
CC(C)C[C@H](NC(=O)c1nc[nH]c1C(=O)NCCCCCN)C(=O)OCc1ccccc1	·	79µM*	·	13%	-2%	·
Cn1cnnc1SCC(=O)Nc1sc2c(c1C(N)=O)CCC2	50µM*	63µM*	?	?	?	?
CCc1ccc[n+](-c2[nH]c(=O)sc2/C=N/N=C(\[O-])c2ccncc2)c1	?	-12%	-7%	24%	·	40µM*
COc1cc(-c2cc3n(C)c(C)c(CCC(=O)O)c(=O)n3n2)cc(OC)c1OC	·	-19%	·	9%	·	-30%[59 µM]
CC1(C)Cc2c(sc(NC(=O)COc3ccc(Cl)cc3Cl)c2C(N)=O)C(C)(C)N1	-6%	-8%	-13%	25%	·	·
O=C1CCC2=C1C(c1ccccc1Cl)N=C(Nc1nc3ccccc3o1)N2 (stereo unspecified)	·	-23%	·	·	·	·
COc1ccc(OC)c(NC(=O)C(CC(=O)O)NCc2ccco2)c1 (stereo unspecified)	-31%	45µM*	-24%	-12%	-6%	?
O=C1Nc2ccccc2/C1=C/c1cccnc1	-15%	-28%	4%	-3%	·	-47%
COc1ccccc1/C=C\C(=O)NCC(=O)N/N=C(/C)c1cccc([N+](=O)[O-])c1	4%	-7%	5%	53%	·	79µM*
COC(=O)C(C)Oc1ccc(Cl)c(CN2OCC(C)(C)C2=O)c1 (stereo unspecified)	·	-14%	·	-15%	·	·
O=C(Cc1ccc2c(c1)OCCO2)N1CCN(c2ccccc2)CC1	-15%	-27%	12%	-8%	-3%	50µM*
Oc1c(Br)cc(C2N=C(c3ccccc3Cl)NO2)cc1Br (stereo unspecified)	-27%	40µM*	-14%	?	-2%	36%[0.501 µM]
C=CCn1c(CCC(O)CCCCC)n[nH]c1=S (stereo unspecified)	4%	18µM*	-7%	3%	7%	7.1µM*
O=C(CCN1CCCCC1)Nn1c(=S)[nH]c2ccccc2c1=O	?	0.71µM*	50µM*	16%	14%	?
COC(=O)c1ccc(CC(=O)c2nc3ccccc3s2)cc1	-3%	?	9%	-5%	6%	11%[59 µM]
Cc1nonc1OCCCNc1ccc([N+](=O)[O-])cc1Cl	-26%	-26%[57.1 µM]	7%	29%	·	1.3µM*
CCn1c(-c2cc(-c3ccc(C)c(C)c3)nc3ccccc23)n[nH]c1=S	?	·	-20%	·	-24%	40µM*

Screening data: PubChem BioAssay, National Center for Advancing Translational Sciences (NCATS)
